These results are taken from PubChem BioAssay AID1851 (National Center for Advancing Translational Sciences (NCATS), 2009).

One may read the AC50 as the concentration giving half of the maximal activity seen.

SMILES strings stand for the structures. Among all 16,000 compounds or so, about 5,100 (32%) were called active. Not shown: some 25% with an inconclusive outcome. Some of the results follow. A number with no mark means an inactive call. The call rests on the fitted dose curve; in most records, active means well fitted curve in the direction sought with a large enough effect; inconclusive means small, poorly fitted or top-dose-only effect, or effect the other way; inactive means no such curve, though single readings can be large or run the other way.
On the % scale 0 is the no-effect control and ±100 the full control effect.

The test deals with Cytochrome P450 3A4 (Homo sapiens) (UniProt P08684). Kind of test: Cytochrome panel assay with activity outcomes. The conditions noted are these: recombinant CYP, pro-luciferin dealkylation, luminescence, p450-cyp3a4; series mostly up to 57.1 µM.
Sequence of Cytochrome P450 3A4 (Homo sapiens) (P08684 whole entry, looked up): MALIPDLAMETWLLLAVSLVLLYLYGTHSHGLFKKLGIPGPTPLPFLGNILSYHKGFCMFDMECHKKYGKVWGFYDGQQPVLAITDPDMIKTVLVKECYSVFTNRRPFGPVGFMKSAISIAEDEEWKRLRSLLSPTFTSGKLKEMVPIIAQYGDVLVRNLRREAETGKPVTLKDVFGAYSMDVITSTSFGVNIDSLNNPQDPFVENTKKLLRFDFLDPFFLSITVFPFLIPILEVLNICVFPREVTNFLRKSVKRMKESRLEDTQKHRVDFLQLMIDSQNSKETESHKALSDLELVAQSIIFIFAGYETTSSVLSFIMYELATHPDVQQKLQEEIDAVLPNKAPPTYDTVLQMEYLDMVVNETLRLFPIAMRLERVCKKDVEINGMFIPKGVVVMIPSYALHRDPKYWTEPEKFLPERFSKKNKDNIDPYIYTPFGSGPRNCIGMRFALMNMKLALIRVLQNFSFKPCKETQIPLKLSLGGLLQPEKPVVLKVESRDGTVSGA
For the compound `CCCC[C@@H]1C[C@H]1C(NC(=O)c1ccc(C(F)(F)F)cc1)c1ccc(C(=O)OC)cc1` (some centres not stated), the AC50 was 5.01 µM (active).
The same measure, in the same setting: the figure for `c1cn(-c2ncnc3ccc(-c4ccoc4)cc23)cn1` is 0.631 µM (active).
Regarding `CCCC/C=C/C(NC(=O)c1ccc(-c2ccccc2)cc1)c1ccccc1` (configuration not stated), the AC50 result was “inactive”.
The same measure, in the same setting: the entry for `Cc1cc2ccccc2c(=O)n1CC(=O)NCC(=O)N1CCCC1` is “inactive”.
Consider `CC(=O)N(CC(O)CN(C(C)=O)c1c(I)c(C(=O)NC[C@@H](O)CO)c(I)c(C(=O)NC[C@@H](O)CO)c1I)c1c(I)c(C(=O)NC[C@@H](O)CO)c(I)c(C(=O)NC[C@@H](O)CO)c1I`, for which the AC50 entry is “inactive”.
The same measure, in the same setting: the figure for `O=C(Nc1ccc(-n2nncc2-c2ccco2)cc1)c1cc2ccccc2oc1=O` is 4.47 µM (active).
Take `N#CN(CC(N)=O)c1nc(N2CCCCC2)nc(N2CCCCC2)n1`: the activity, negative = inhibition was -13.4% [at 11.4 µM].
For the compound `C1CNCCOCCNCCN1`, the AC50 entry is “inactive”.
Still for that read-out and setting: under `COc1ccccc1CNc1ccnc(-c2ccc(N(C)C)cc2)n1` stands 7.94 µM (active); under `COc1ccc(-c2nc3cnc(N4CCNCC4)nc3n(Cc3cccc(OC)c3)c2=O)cc1`, 15.8 µM (active); under `c1ccc(C(c2ccccc2)N2CCC3(CCNCC3)CC2)cc1`, “inactive”.
As for `CCn1c(=O)[nH]c2ccccc21`, the AC50 result was “inactive”.
Same read-out and setting: under `CCC(=O)NNC(=O)CCC(=O)Nc1ccccc1` stands “inactive”; under `CC1CCN(c2ccc(S(=O)(=O)Nc3cc(C(=O)O)cc(C(=O)O)c3)cc2[N+](=O)[O-])CC1`, 5.62 µM (active).
Consider `Cc1cnc(CNc2ncnc3ccc(-c4cccc(C#N)c4)cc23)cn1`, for which the AC50 was 3.16 µM (active).
Still for that read-out and setting: the entry for `CCc1cccc(CC)c1NC(=O)CN(CC(=O)O)CC(=O)O` is “inactive”; for `N#Cc1ccc(CN2CCCC3(CCN(S(=O)(=O)c4ccccc4)CC3)C2)cc1` it is 3.16 µM (active); for `CC(/C=N\NC(=O)Cn1c(C)nc2ccccc21)=C\c1ccccc1` it is “inactive”.
Turning to `CCCCNC(=O)C1CC(=O)N(CCC(C)C)C1` (configuration not stated), the activity, negative = inhibition was 0.276% [at 11.4 µM].
With `COc1ccc(C[C@@H]2C(=O)N[C@H](C)C(=O)N(C)[C@@H]3Cc4ccc(cc4)Oc4cc(ccc4O)C[C@H](C(=O)N[C@@H](C)C(=O)N[C@H](C)C(=O)N2C)N(C)C3=O)cc1`, the AC50 is 3.98 µM (active).
Same read-out and setting: under `Cc1noc(C)c1-c1ccc2ncnc(NCc3ccccc3)c2c1` stands 10 µM (active); under `Cc1ccc2cc(CCNC(=O)c3ccc(Br)o3)c(=O)[nH]c2c1`, 14.1 µM (active).
Regarding `CC(C)CCNC1=NCCCCC1`, the AC50 entry was “inactive”.
Still for that read-out and setting: under `CC(=O)Nc1ccc(NCN2C(=O)C3C4CCC(C4)C3C2=O)cc1` (configuration not stated) stands “inactive”.
In the case of `CCN1C(=O)C(CC(=O)Nc2ccc(OC)cc2)N(Cc2cccnc2)C1=S` (configuration not stated), the AC50 was 11.2 µM (active).
Same read-out and setting: under `c1ccc2c(NC3CCNCC3)nc(-c3ccoc3)nc2c1` stands “inactive”; under `CCOc1ccc(NCc2nnc(SCc3ccccc3Cl)n2-c2ccccc2)cc1`, 14.1 µM (active).
Take `O=c1c2ccccc2c(-c2ccccc2)nn1-c1ccc(Cl)c(Cl)c1`: the AC50 result is “inactive”.
Same read-out and setting: under `COc1ccc(C(=O)Nc2ccc(C(=O)OCC(=O)c3ccccc3)cc2)cc1` stands “inactive”.
Same read-out and setting: the figure for `O=C(COc1ccc2ccccc2c1)N1CCN(C(=O)c2cccnc2)CC1` is 8.91 µM (active); for `O=C(NCCNC[C@@H](O)COc1ccc(O)cc1)N1CCOCC1` it is “inactive”; for `Cc1ccc2[nH]c3c(c2c1)CN(C(=O)CN1c2ccc(F)cc2CCC1C)CC3` (configuration not stated) it is 8.91 µM (active).
The same measure, in the same setting: the figure for `C=CCOC(=O)C1=C(C)NC(SCC(=O)OCC)=C(C#N)C1c1ccc(C)cc1` (configuration not stated) is 2.24 µM (active); for `C=CC[C@@H]1C=C[C@H](O/N=C(\C)CCN2CCCc3nc(C)c(C)cc32)[C@H](CO)O1` it is 2.51 µM (active).
As for `COc1ccc2[nH]cc(CCNc3ncncc3-c3ccccc3OC)c2c1`, the AC50 was 0.126 µM (active).
Take `O=C(O)[C@H]1CCCC[C@@H]1c1c2ccc(=O)c(O)c-2oc2c(O)c(O)ccc12`: the activity, negative = inhibition is -5.27% [at 11.4 µM].
As to `O=[N+]([O-])c1ccc(S(=O)(=O)Cc2ccccc2)c2nonc12`, the activity, negative = inhibition is -16.7% [at 11.4 µM].
For `Cc1cc2c(nc1C)CCCN2CC(O)CN1CCCc2nc(C)c(C)cc21`, the activity, negative = inhibition is -8.33% [at 11.4 µM].
On the same count and under the same terms, under `O=C(O)c1c2c(c(O)c3c1CN(C1CCCCC1)CO3)OCN(C1CCCCC1)C2` stands -0.201% [at 11.4 µM]; under `COc1ccc(OC)c(-c2cc(C(=O)O)c3cc4ccccc4cc3n2)c1`, 6% [at 11.4 µM].
For the compound `O=C(NNc1cccc(Cl)n1)Nc1ccccc1Cl`, the AC50 is 12.6 µM (active).
The same measure, in the same setting: under `CCOC(=O)CSC1=NC(=O)/C(=C\c2ccc(Cl)cc2)S1` stands “inactive”.
Still for that read-out and setting: under `Cc1cc(C)c(C(N)=O)c(NC(=O)Nc2ccccc2)n1` stands “inactive”.
With `Cn1c(=O)c2cn(-c3ccccc3)cc2n(C)c1=O`, the activity, negative = inhibition is -2.19% [at 11.4 µM].
As to `O=C(Cc1ccccc1I)Nc1ccccc1`, the AC50 result is “inactive”.
The same measure, in the same setting: under `CNC(=O)C(=O)NCCc1ccc(Cl)cc1` stands “inactive”.
Regarding `O=C(CSCc1ccccc1)Nc1ccc(S(=O)(=O)N2CCOCC2)cc1`, the activity, negative = inhibition is -15.3% [at 11.4 µM].
For `O=C(COC(=O)c1cccnc1Cl)c1ccccc1`, the AC50 entry is “inactive”.
Same read-out and setting: the figure for `Fc1ccc(C(OCCCc2cnc[nH]2)c2ccc(F)cc2)cc1` is 0.794 µM (active); for `O=c1c(-c2cccs2)nc2cnc(N3CCNCC3)nc2n1-c1ccccc1` it is 25.1 µM (active).
Take `O=C(O)c1cc(N=Cc2ccccc2O)cc(C(=O)O)c1`: the activity, negative = inhibition is -17.4% [at 11.4 µM].
Turning to `COc1ccc(N(CC(=O)Nc2cccc(C)c2)S(=O)(=O)c2c(C)n[nH]c2C)cc1`, the AC50 is 3.16 µM (active).
On the same count and under the same terms, under `CN(C)CCCNC(=O)c1cc2c3ccccc3n(C)c2s1` stands “inactive”; under `CCn1c(CC(=O)Nc2ccc(C)cc2)nnc1SCC(=O)Nc1nc(C)cs1`, 7.94 µM (active).
As to `COC(=O)Cn1cc(/C=N/NC(=O)c2ccc(C#N)cc2F)c2ccccc21`, the activity, negative = inhibition is -10.5% [at 2.29 µM].
As for `COc1cc(C=O)ccc1OCCCOc1ccccc1C(=O)O`, the AC50 result is “inactive”.
For the compound `Oc1c(CN2CCCCC2)cc(Br)c2cccnc12`, the AC50 entry is “inactive”.
Still for that read-out and setting: under `CCc1c(C)c(C#N)c2nc3ccccc3n2c1N1CCN(c2cc(C)ccn2)CC1` stands “inactive”; under `O=C(N/N=C/c1ccco1)c1ccccn1`, “inactive”.
On the same count and under the same terms, under `Cc1ccc(NC(=O)CC2CS(=O)(=O)CC2CC(=O)Nc2ccc(C)c(C)c2)cc1C` (configuration not stated) stands 3.98 µM (active); under `CCn1c(CNC(=O)COc2ccc(C(C)C)cc2)nnc1SCC(=O)Nc1cc(F)ccc1C`, 10 µM (active).
The same measure, in the same setting: the figure for `COC(=O)[C@@]1(Cc2ccccc2)[C@H]2c3cc(C(=O)N4CCCC4)n(CCc4ccccn4)c3C[C@H]2CN1C(=O)c1ccccc1` is 2 µM (active).
Consider `CCOC(=O)CCN1C(=O)[C@H]2[C@H]3[C@H](O)[C@H](O)C/C(=N/OC[C@@H](O)COCc4ccco4)[C@@H]3CC[C@@H]2C1=O`, for which the activity, negative = inhibition is -16.7% [at 11.4 µM].
As to `COc1ccc(C(=O)N2CCC3(CCN(Cc4ccccc4OC)CC3)CC2)cc1`, the AC50 entry is “inactive”.
The same measure, in the same setting: under `CCS(=O)(=O)Nc1ccc(C2=NN(C(=O)c3ccco3)C(c3ccc(C)cc3)C2)cc1` (configuration not stated) stands 3.98 µM (active); under `O=C(NCC1CCCO1)C1c2ccccc2C(=O)N1Cc1ccc2c(c1)OCO2` (configuration not stated), 1.41 µM (active); under `Cc1nnsc1SC(C)C(=O)O` (configuration not stated), “inactive”.
Still for that read-out and setting: under `COCC(=O)N1CCC2(CC1)CN(C(=O)Nc1cccc(F)c1)C2` stands “inactive”.
On the same count and under the same terms, the entry for `CN1[C@@H](CC(=O)c2ccccc2)CCC[C@@H]1C[C@@H](O)c1ccccc1` is “inactive”.
Regarding `COCCNC(=O)COC(=O)/C=C/c1cnc2ccccc2n1`, the activity, negative = inhibition was -3.34% [at 2.29 µM].
Regarding `CCCOc1ccc(C(=O)CCNc2ccc(C)c(Cl)c2)cc1`, the activity, negative = inhibition was 12.4% [at 2.29 µM].
`N#Cc1ccc(CN2CC[C@@]3(CCCN(C(=O)c4cc(C(F)(F)F)cc(C(F)(F)F)c4)C3)C2)cc1`: the AC50 was 5.01 µM (active).
Turning to `O=C(NCc1ccccc1)c1sc(=S)n2c1[nH]c(=O)c1ccccc12`, the AC50 is 3.98 µM (active).
With `Cc1cc(C)cc(-n2c(O)c(C=NC3CCS(=O)(=O)C3)c3ccccc3c2=O)c1` (configuration not stated), the AC50 was 10 µM (active).
Same read-out and setting: under `O=[N+]([O-])c1cc(/C=N/N2CCN(C3c4ccccc4-c4ccccc43)CC2)ccc1Cl` stands “inactive”.
Consider `O=C1Nc2ccc(F)cc2C12SCCS2`, for which the AC50 result was “inactive”.
The same measure, in the same setting: under `CCCCc1[nH]c(=O)c(C#N)c2c1CCCC2` stands “inactive”; under `Cc1ccc(-n2ncc3c(=O)n(CC(=O)NCC4CCCO4)cnc32)cc1` (configuration not stated), “inactive”.
On to `Cc1ccc(NC(=O)CCC(=O)c2ccc(F)cc2)cc1Cl`, for which the half-maximal activity concentration (AC50) was 12.6 µM (active).
Regarding `Cn1c(=O)c2cc(S(=O)(=O)NCCC(=O)NCc3ccccc3Cl)ccc2n(C)c1=O`, the AC50 is 14.1 µM (active).
The same measure, in the same setting: the figure for `Cc1ccc(-c2nc3c(=O)n(C)c4ccccc4c3o2)cc1` is 7.08 µM (active).
In the case of `CC[C@]1(C)CC(=O)NC1=O`, the AC50 result was “inactive”.
Still for that read-out and setting: the entry for `CCCCCCCOC1(c2ccccc2)OC(=O)c2ccccc21` (configuration not stated) is “inactive”.
Consider `CC1=CC(C)(C)N(C)C(=O)N1c1ccc(Cl)cc1`, for which the activity, negative = inhibition is -0.338% [at 2.29 µM].
In the case of `Cc1cc(Br)ccc1NCc1ccccn1`, the AC50 was 15.8 µM (active).
The same measure, in the same setting: the entry for `S=C(Nc1ccccc1)Nc1ccc(OCc2ccccc2)cc1` is “inactive”.
In the case of `O=C(O)C1(C(=O)O)CCN(S(=O)(=O)c2ccccc2)CC1`, the activity, negative = inhibition was -12.3% [at 11.4 µM].
Turning to `CCCN(C(=O)Cc1nc(N)n[nH]1)C1(C(=O)Nc2ccccc2C)CCCCC1`, the AC50 is 1.12 µM (active).
Same read-out and setting: under `COCC(=O)Oc1c(S(=O)(=O)c2ccc(C)cc2)c(C)nn1-c1ccccc1` stands “inactive”.
For the compound `COc1ccccc1CCn1c(=O)c(-c2ccc(F)cc2)nc2cncnc21`, the concentration at half-maximal activity (AC50) is 3.98 µM (active).
For the compound `Cc1ccc(NC(=O)C2CCN(S(C)(=O)=O)CC2)cc1`, the activity, negative = inhibition is 0.664% [at 2.29 µM].
For `O=C(Oc1c(Br)cc(C(=S)N2CCOCC2)cc1Br)c1ccc(Cl)cc1`, the activity, negative = inhibition was -1.32% [at 2.29 µM].
With `CC(=O)NCCNc1ncncc1-c1ccc(N(C)C)cc1`, the concentration at half-maximal activity (AC50) was 2 µM (active).
Take `O=C(N/N=C/c1c(Nc2cccc(C(F)(F)F)c2)nc2ccccn2c1=O)c1ccccc1`: the AC50 entry is “inactive”.
Same read-out and setting: under `CC1CCCC(C)N1C(=O)c1cc(-c2ccc(Cl)c(Cl)c2)on1` (configuration not stated) stands 12.6 µM (active); under `CC1(C)CC2(CC(C)(C(=O)CSc3nc4ccccc4s3)OC2=O)C(=O)O1` (configuration not stated), 10 µM (active); under `CCN1CCN(C(=O)N[C@H](C(=O)N[C@@H]2C(=O)N3[C@@H]2SC(C)(C)[C@@H]3C(=O)O)c2ccccc2)C(=O)C1=O`, “inactive”.
Regarding `COc1cc(Cl)c(C)cc1NC(=O)CNC(=O)Cn1cnc2ccccc2c1=O`, the AC50 entry was “inactive”.
Turning to `CN1CCN(C(=O)C(C(=O)c2ccc(F)cc2)n2ccccc2=O)CC1` (configuration not stated), the AC50 entry was “inactive”.
Same read-out and setting: the figure for `COc1ccc(OC)c(NC(=O)CSCc2cnn(-c3ccccc3)c2-n2cccc2)c1` is 10 µM (active); for `O=C(O)CCCC[C@H]1CCSS1` it is “inactive”.
Still for that read-out and setting: the figure for `COc1ccc(-n2c(=O)[nH]cc(C(=O)Nc3ccc4c(c3)OCCO4)c2=O)cc1` is 14.1 µM (active).
